system: Lefty1; assay: Lefty1 protein binding to printed compounds – biochemical, small-molecule microarray, 635/667 nm fluorescence, primary screen (AID 1139); conditions: fluorescence 635/667, higher = more signal

Structure (SMILES) | composite z-score
CC(=O)NCCCC[C@@H]1NC(=O)[C@H]2C[C@@H](C(=O)NCCCCCC[N+](C)(C)C)[C@@H](c3cccc(OCCO)c3)N2C1=O | 1.39
COC(=O)[C@@]1(Cc2ccc(F)cc2)[C@H]2c3cc(C(=O)N(C)C)n(CCc4ccccn4)c3C[C@H]2CN1C(=O)c1ccccc1 | 0.221
CN(C)CCCNC(=O)[C@@]1(Cc2ccccc2I)c2ccccc2C(=O)N(Cc2ccccc2C(F)(F)F)[C@H]1c1ccc(CO)cc1 | -0.406
NC(=O)NCC#Cc1ccc2c(c1)[C@]1(C(=O)N2)[C@H](C(=O)N2CCCCCCC2)[C@H]2C(=O)O[C@H](c3ccccc3)[C@H](c3ccccc3)N2[C@@H]1c1ccc(OCCO)cc1 | 1.25
O=C(O)[C@@]1(Cc2ccccc2)N=C(c2ccc(OCCCO)cc2)O[C@H]1c1ccccc1 | 0.194
CCOC(=O)C1=CCC(c2ccc([N+](=O)[O-])cc2)N(S(=O)(=O)c2ccc(C)cc2)C1 (stereo unspecified) | -0.023
COCCOC(=O)N1C(=O)[C@@]2(c3cc(C#CCCO)ccc31)[C@H](c1ccc(O)cc1)N1[C@H](c3ccccc3)[C@H](c3ccccc3)OC(=O)[C@H]1[C@@H]2C(N)=O | 0.296
COc1ccc(C(O)C2C=CC3C(=O)NC(=O)C3N2Nc2ccccn2)cc1OCc1ccccc1 (stereo unspecified) | -0.168
O=C1OCC=C[C@H]2OC34C=CCN(c5ccc6ccccc6c5)C(=O)[C@H]3N(CCCO)C(=O)[C@@H]4[C@@H]12 (stereo partly specified) | -0.11
CCC[C@@H]1C=C(C(=O)O)[C@H](c2ccc(C)cc2)N1S(=O)(=O)c1ccc(C)cc1 | -0.234
COC(=O)c1ccc(C23CC2(C(NP(=O)(c2ccccc2)c2ccccc2)c2ccccc2)C3)cc1 (stereo unspecified) | -0.414

system: wheat germ agglutinin (Triticum aestivum), Alexa647-labelled; assay: Alexa647-WGA lectin binding to printed small molecules – biochemical, small-molecule microarray, 635/667 nm fluorescence, artefact control for SMM control-protein annotation, profiling panel (AID 1140); conditions: WGA-A647 binding, 635 nm fluorescence, higher = more signal;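 note: score merges 667 nm feature emission with signal to noise over triplicate slides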

Structure (SMILES) | composite z-score
O=C1O[C@H](c2ccccc2)[C@H](c2ccccc2)N2[C@H]1[C@@H](C(=O)N1CCN(c3ncccn3)CC1)[C@]1(C(=O)Nc3ccccc31)[C@H]2c1ccc(OCCO)cc1 | 0.0522
C=CCNC(=O)[C@@H]1[C@H]2C(=O)O[C@H](c3ccccc3)[C@H](c3ccccc3)N2[C@H](c2ccc(OCCO)cc2)[C@@]12C(=O)Nc1ccccc12 | 0.496
CC(C)C[C@@H]1NC(=O)[C@@H]2C[C@H](C(=O)NCCCCCC[N+](C)(C)C)[C@H](c3ccc(O)cc3)N2C1=O | 0.56
CCCC[C@H]1OB(O)C[C@H]2C1=C(C)C[C@H]1C(=O)N(Cc3ccccc3)C(=O)[C@H]12 | -0.144
COc1ccc(C#Cc2ccc3c(c2)[C@]2(C(=O)N3)[C@H](C(=O)NC[C@H](O)c3ccccc3)[C@H]3C(=O)O[C@H](c4ccccc4)[C@H](c4ccccc4)N3[C@@H]2c2ccc(OCCO)cc2)cc1 | 1.13
COCCOC(=O)N1C(=O)[C@@]2(c3cc(C#CCNC(N)=O)ccc31)[C@H](c1ccc(O)cc1)N1[C@H](c3ccccc3)[C@H](c3ccccc3)OC(=O)[C@H]1[C@@H]2C(=O)Nc1nc2ccccc2s1 | 0.785
COC(=O)[C@@]1(Cc2ccccc2)[C@H]2c3cc(C(=O)N4CCCC4)n(Cc4ccc(C)o4)c3C[C@H]2CN1C(=O)c1ccccc1 | 1.18
COc1cc2c(cc1OC)CN(C(=O)[C@@H]1[C@H]3C(=O)O[C@H](c4ccccc4)[C@H](c4ccccc4)N3[C@H](c3ccccc3OCCO)[C@@]13C(=O)Nc1ccc(C#CCNC(N)=O)cc13)CC2 | 0.856
COC(=O)[C@@]1(Cc2ccc(OC)cc2)[C@H]2c3cc(C(=O)N(C)C)n(Cc4c(OC)[nH]cc(C)c4=O)c3C[C@H]2CN1C(=O)c1ccccc1 | 0.59
COCCOC(=O)N1C(=O)[C@@]2(c3cc(C#CCCO)ccc31)[C@H](C(=O)NC[C@H](O)c1ccccc1)[C@H]1C(=O)O[C@H](c3ccccc3)[C@H](c3ccccc3)N1[C@@H]2c1ccc(O)cc1 | 0.363
COC(=O)[C@]1(Cc2ccccc2N=[N+]=[N-])N=C(c2ccc(OCCCO)cc2)O[C@@H]1c1ccccc1N=[N+]=[N-] | 0.149
[N-]=[N+]=NCc1ccccc1[C@@H]1OC(c2ccc(OCCCO)cc2)=N[C@]1(Cc1ccccc1N=[N+]=[N-])C(=O)NCc1ccccc1 | 0.421
Cc1ccc(S[C@]2(C(=O)NC3CC3)CC(=O)N(C3CCCCC3)[C@@H]2c2ccc(CO)cc2I)cc1 | 0.368
CC(C)NC(=O)[C@@H]1c2ccccc2C(=O)N(Cc2ccccc2)[C@H]1c1ccc(CO)cc1 | 0.826
[N-]=[N+]=NCc1ccccc1[C@H]1OC(c2ccc(OCCCO)cc2)=N[C@@]1(CCS(=O)(=O)c1ccccc1)C(=O)N1CCOCC1 | 1.35

Source: PubChem BioAssay
